Screens: PubChem, National Center for Advancing Translational Sciences (NCATS)
Many of the other results were omitted from the sample, so hits are more common in it than they were.
Cycloheximide cs = Cycloheximide Counterscreen for Small Molecule Inhibitors of Shiga Toxin | cell reporter, cycloheximide protein synthesis inhibition counterscreen | max response, % | hit rate 12% among 300,000 | AID 2314, 2010; in the data active = max response mostly above about 13%, no sharp cut-off; inactive = mostly below about 14%; note: read at 38.3 µM for the half of the compounds with a filed dose; 0% is about no effect
Shiga inhibitor = A qHTS for Small Molecule Inhibitors of Shiga Toxin; hit rate 9.2% among 290,000; Vero cells, Shiga toxin protein synthesis inhibition reporter; inhibition, % at 38.7 µM; in the data active = inhibition mostly above about 28%, no sharp cut-off; inactive = mostly below about 43%; note: 0% is about no effect
FBPA Giardia inh = qHTS Assay for Inhibitors of Fructose-1,6-bisphosphate Aldolase from Giardia Lamblia. A8B2U2. purified Giardia FBPA. Potency, µM (highest dose often 59.6 µM), inactives show at the highest dose activity, negative = inhibition, hits mostly inhibitors. hit rate 0.71% among 290,000. AID 2451, 2010; note: potency is the fitted concentration of half-maximal effect; % is set by controls: 0 for no effect and ±100 for the full control effect; nearly all actives have a fitted effect of over 55% in size
Target sequence (A8B2U2 whole entry, looked up): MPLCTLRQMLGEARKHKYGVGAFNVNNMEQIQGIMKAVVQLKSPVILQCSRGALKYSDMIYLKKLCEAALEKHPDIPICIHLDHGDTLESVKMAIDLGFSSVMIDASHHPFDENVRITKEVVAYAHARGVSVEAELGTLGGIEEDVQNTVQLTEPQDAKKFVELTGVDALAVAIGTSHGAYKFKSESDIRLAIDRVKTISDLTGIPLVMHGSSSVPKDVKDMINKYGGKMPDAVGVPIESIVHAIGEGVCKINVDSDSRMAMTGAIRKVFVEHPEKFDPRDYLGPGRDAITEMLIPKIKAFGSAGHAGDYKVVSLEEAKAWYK
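Giardia FBPA (40 nM reagent) was preincubated 10 min at RT with compound (up to 57.5 uM final), then substrate plus GAPDH/TPI/NAD/arsenate coupling system with diaphorase/resazurin was added; resorufin fluorescence (525/598 nm) was read after 20 min.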
TbPYK inhibitor = qHTS of Trypanosoma Brucei Inhibitors; pyruvate kinase (Trypanosoma brucei), Q57TT1; TbPYK enzyme, Kinase-Glo Plus ATP luminescence, 45 min; Potency, µM (titrated, usually from 76.8 µM), for inactives: at the highest dose activity, negative = inhibition, usual class: inhibitors; hit rate 0.12% among 410,000; AID 624173, 2012; note: potency is the fitted concentration of half-maximal effect; % is set by controls: 0 for no effect and ±100 for the full control effect; nearly all actives have a fitted effect of over 50% in size
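Screened from lowest to highest concentration, compounds were pinned into TbPYK/substrate mixtures, and ADP (130 uM final) was added. Plates sat at room temperature for 45 min prior to Kinase-Glo Plus detection by luminescence.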
LmPK inh = qHTS Assay for Inhibitors of Leishmania Mexicana Pyruvate Kinase (LmPK); Q27686; purified LmPK, Kinase-Glo ATP luminescence, 1 h; Potency, µM (doses to about 57.5 µM), for inactives: top-dose activity change, negative = inhibition, hits mostly inhibitors; hit rate 0.37% among 290,000; note: potency is the fitted concentration of half-maximal effect; % is set by controls: 0 for no effect and ±100 for the full control effect
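Purified LmPK (0.1 nM) with 0.5 mM PEP and 0.1 mM ADP in imidazole buffer pH 7.2 with MgCl2/KCl, 1 h at room temperature. ATP formed was read by luciferase luminescence and normalized to no-enzyme and uninhibited controls.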
Sm TGR block = qHTS Assay for the Inhibitors of Schistosoma Mansoni Peroxiredoxins. Schistosoma mansoni thioredoxin glutathione reductase (TGR), Q962Y6. purified TGR, DTNB reduction, TNB absorbance 405 nm. Potency, µM (doses to about 114 µM), inactives show at the highest dose activity change, negative = inhibition, most hits filed as inhibitors. hit rate 3% among 360,000. AID 485364, 2010; note: potency is the fitted concentration of half-maximal effect; % is set by controls: 0 for no effect and ±100 for the full control effect; nearly all actives have a fitted effect of over 60% in size
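Kinetic colorimetric format: TGR-catalysed, NADPH-driven DTNB reduction monitored via TNB absorbance. Enzyme dispensed at 20 nM; compound exposure 15 min at room temperature before reaction start.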
Starred values were filed as active, the others as inactive; ? = inconclusive; nt = no result given; [ ] = another dose, or the depositor's remark. Unless noted, calls come from the whole dose curve; as a rule, active = well fitted curve in the direction sought with a large enough effect; inconclusive = small, poorly fitted or top-dose-only effect, or another doubt; inactive = no such curve, though single readings can be large; an effect the other way counts as inactive or inconclusive.

SMILES	Cycloheximide cs	Shiga inhibitor	FBPA Giardia inh	TbPYK inhibitor	LmPK inh	Sm TGR block
COc1ccccc1NS(=O)(=O)c1cccc(-n2c(O)c(C=Nc3ccccc3C(=O)O)c3ccccc3c2=O)c1	0	32	0%	-1%	0%	-1%
COc1ccc2nc(NC(=O)c3ccc(NC(=O)C4CCCO4)cc3)sc2c1 (centres undefined)	19*	16	2%	-11%	10%	3%
O=C(NNC(=O)c1cccs1)c1ccncc1	16	-12	6%	-4%	-2%	20%
CCCOc1ccc(/C=N/n2nnnc2N)cc1OC	9	10	2%	2%	-10%	4%
COc1ccc2[nH]c(=O)c(CN(C(=O)c3cccnc3)c3ccccc3C)cc2c1	6	35	11%	-2%	4%	-5%
Cc1cccc(-c2nsc(SCC(=O)Nc3ccc4c(c3)OCO4)n2)c1	27*	36*	0%	-4%	2%	1%
Cc1[nH]n(-c2ccccc2)c(=O)c1N=Nc1cccc(C(=O)O)c1	42*	nt	?	-8%	-1%	2%
Cc1nn2cc(-c3ccc(N)cc3)nc2s1	35*	69*	-1%	-6%	-22%	-17%
O=C(Nc1ccncc1)C1CC1c1ccccc1 (centres undefined)	2	-9	3%	-1%	1%	-5%
O=C1NC2=C(C(=O)CCC2)C(c2ccccc2Cl)N1 (centres undefined)	-6	-6	4%	-14%	-4%	-8%
C/C(=N\N=c1/sc2ccccc2n1C)c1ccccn1	78*	69*	-1%	2%	-1%	1%
CCOc1ccc(N(CC(=O)NC(C)(C)C)C(=O)CCC(=O)Nc2nccs2)cc1	0	-7	0%	-10%	4%	-21%
CCOC(=O)C1=C(C)N=c2s/c(=C/c3cccc([N+](=O)[O-])c3O)c(=O)n2C1c1ccc(OC)cc1OC (centres undefined)	-4	nt	-5%	?	-12%	56µM*
N#CC(C#N)=C1C=CC=CN1/C(=C\c1ccco1)C(=O)c1ccccc1	-7	-6	-5%	-13%	8%	2.8µM*
Clc1ccccc1OCCN1CCCCC1	1	-3	?	14%	-1%	0%
CCOCCc1c(O)nc(SCCOc2ccc(C)c(C)c2)[nH]c1=O	-1	-15	7%	4%	-4%	-6%[57.1 µM]
Cc1ccc(C(=O)O/N=C(\N)c2nonc2N)cc1	47*	51*	1%	?	4µM*	-4%
CC(=O)c1cccc(NC(=O)CSc2ccc(-c3ccc4c(c3)OCO4)nn2)c1	8	3	1%	-5%	-3%	-10%
CC(=O)c1cccc(Nc2nc(-c3cccc([N+](=O)[O-])c3)cs2)c1	38*	103*	1%	-1%	3%	12%
Cc1ccc(Cn2ccn(CC(=O)Nc3ccccc3C(F)(F)F)c(=O)c2=O)cc1	nt	nt	nt	0%	nt	13%
Cc1cc(C)c(C#N)c(SCC2COc3ccccc3O2)n1 (centres undefined)	21*	13	9%	2%	2%	6%
CCOc1ccc(OCC)c(NC(=O)c2cnc3c(-c4ccccc4)c(C)nn3c2C)c1	nt	nt	nt	0%	nt	-3%
CC(C)CNC(=O)c1c(N)n(Cc2ccco2)c2nc3ccccc3nc12	-2	-32	-12%	-4%	5%	32µM*
Cc1ccc(-c2cc(C(F)(F)F)c(C#N)c(SCC(=O)Nc3ccccc3F)n2)cc1	nt	nt	nt	2%	nt	?
O=C(N/N=C/c1ccoc1)c1cccc(OC(F)(F)C(F)F)c1	nt	nt	nt	0%	nt	nt
SMILES	Cycloheximide cs	Shiga inhibitor	FBPA Giardia inh	TbPYK inhibitor	LmPK inh	Sm TGR block
Cc1nc(CC(=O)c2ccc(O)c(C)c2O)cs1	9.7*	47*	5%	11%	5%	103%
Cc1ccc(/C=N/Nc2ccccn2)s1	40*	102*	-18%	3%	1%	4%
O=C(NC1CCCCC1)C1COc2ccccc2O1 (centres undefined)	nt	nt	nt	-2%	nt	28µM*
CCOCCCNC(=O)CN1C(=O)/C(=C/c2ccccc2C)Sc2ccccc21	-1	24	-8%	2%	1%	0%
CN1CC(=O)N(CC(=O)N2N=C(c3ccc(Cl)cc3)CC2c2ccco2)C1=O (centres undefined)	8	-4	-13%	1%	0%[11.5 µM]	22µM*
CN1/C(=C\C(=O)COc2ccc3c(c2)OCO3)C(C)(C)c2ccccc21	11*	11	-13%	-2%	3%	-19%
O=C(NC(=O)c1c(F)cccc1F)Nc1ccccc1SC(F)F	11*	28	-4%	0%	-2%	41%
O=C(NCC(c1ccccc1)N1CCCC1)C1CCN(C(=O)Nc2ccccc2)CC1 (centres undefined)	nt	nt	nt	6%	nt	-7%
CC(=O)Nc1sc(N/N=C/c2ccc(N(C)C)cc2)nc1-c1ccc(C)cc1	25*	58*	-17%	-7%	-15%	1%
Cc1ccccc1OCc1nnc(SCC(=O)O)n1-c1ccccc1	1	nt	-4%	1%	-4%	1%
Cc1cccc(/N=C/c2sc3ccccc3c2O)n1	44*	39*	-7%	-16%	?	-1%
CC(=O)SC1CC2=CC(=O)CC[C@]2(C)C2CC[C@@]3(C)[C@@H](CC[C@@]34CCC(=O)O4)C12 (some centres undefined)	nt	nt	2%	nt	nt	nt
COc1ccc(Nc2nc(N)c3cc(OC)c(OC)cc3n2)cc1	nt	nt	nt	-2%	nt	0%
C/C(=N\NC(=O)c1ccccc1O)c1c(O)n(Cc2ccccc2)c(=O)[nH]c1=O	25*	51	?	3%	4%	?
Cn1c(=O)c2[nH]c(NN=Cc3ccccc3)nc2n(C)c1=O	nt	nt	nt	1%	nt	nt
COc1cc(NC(=O)c2ccc(F)cc2)ccc1NC(=O)c1cc2ccccc2o1	6	-2	10%	3%	-1%	2%
Cc1ccc(CNC(=O)C2CCN(S(=O)(=O)c3cc(-c4noc(C)n4)ccc3C)CC2)cc1	nt	nt	nt	-2%	nt	13%
COc1ccc(C2CC(=O)N3CN(c4ccc(C)c(Cl)c4)CSC3=C2C#N)cc1 (centres undefined)	6	3	?	3.2µM*	-14%	45µM*
C#CCCCO/N=C1/C[C@@H](O)[C@@H](O)[C@@H]2[C@@H]3C(=O)N(CCC(=O)OCC)C(=O)[C@H]3CC[C@H]12	nt	nt	0%[12.9 µM]	nt	nt	nt
CC(C)Sc1nnc(NC(=O)c2ccco2)s1	35*	114*	-22%	-18%	1%	19%
O=C(Cc1ccccc1[N+](=O)[O-])Nc1ccc2c(c1)OCO2	17*	66	-9%	-3%	-9%	nt
COc1ccc2c(c1)c(/C=N/Nc1ccc(C(=O)O)cc1)c(C)n2C	43*	70*	-19%	-11%	-3%	-21%
O=C(CCCOc1ccc(Cl)cc1Cl)Nc1ccccn1	15	55*	3%	-7%	1%	nt
